Measured values taken from PubChem BioAssay (Tox21).
Records with an inconclusive call do not appear. The source made the active and inactive calls. Unless noted, calls come from the whole dose curve; as a rule, active = well fitted curve in the direction sought with a large enough effect in the repeat runs; inconclusive = weak or mixed curves; inactive = no such curve, though single readings can be large; an effect the other way counts as inactive or inconclusive.

What was measured:
[1] = qHTS assay to identify small molecule agonists of the vitamin D receptor (VDR) signaling pathway - cell viability counter screen (AID 743224); note: series mostly up to about 63 µM; nearly all actives have a fitted effect of over 50% in size
Method in brief: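 Counter screen run in the same wells as the VDR-bla reporter assay: CellTiter-Glo luminescence, 30 min at room temperature, after 16 h compound treatment at 37C of cells pre-plated for 4 h.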

[2] = qHTS assay to identify small molecule agonists of the NFkB signaling pathway (AID 1159509; active = well fitted curve in the direction sought with a large enough effect in the signal ratio in the repeat runs, not every such curve was filed as active; the % refers to the signal ratio; note: series mostly up to about 61 µM)
Method in brief: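 Beta-lactamase reporter assay run in quantitative high-throughput format on an NF-kB-responsive ME-180 line, with 5 hr compound treatment and a FRET-based blue/green fluorescence readout.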

[3] = qHTS assay to identify small molecule agonists of the NFkB signaling pathway - cell viability counter screen (AID 1159515; calls by dose curve; note: series mostly up to about 61 µM; nearly all actives have a fitted effect of over 55% in size)
Method in brief: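 Read by CellTiter-Glo luminescence (30 min, room temperature) in the wells also used for the beta-lactamase FRET read. ME-180 NFkB-bla cells at 2,000 per well were plated overnight, then exposed to compound for 5 hr at 37 C.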

[4] = qHTS assay to identify small molecule agonists of the endoplasmic reticulum stress response signaling pathway (AID 1159516; active = well fitted activation curve with a large enough effect in the signal ratio in the repeat runs, not every such curve was filed as active; the % refers to the signal ratio)
Method in brief: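 Ratiometric FRET readout (405 nm excitation; 460 and 530 nm emission) of a beta-lactamase gene driven by the ER stress response element, after 2 hr substrate loading. HeLa ESRE-bla cells were seeded overnight and treated with compounds for only 5 hr at 37 C.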

[5] = qHTS assay to identify small molecule agonists of the endoplasmic reticulum stress response signaling pathway - cell viability counter screen (AID 1159517; calls by dose curve; note: series mostly up to about 61 µM; nearly all actives have a fitted effect of over 50% in size)
Method in brief: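 After overnight attachment, ESRE-bla HeLa cells were treated with Tox21 library compounds for 5 hr. CellTiter-Glo luminescence, read 30 min post-addition at room temperature, reported viability.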

[6] = qHTS assay to identify small molecule antagonists of the retinoid-related orphan receptor gamma (ROR-gamma) signaling pathway - cell viability counter screen (AID 1159520); note: nearly all actives have a fitted effect of over 50% in size
Method in brief: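 Cytotoxicity was read from cellular ATP (CellTiter-Glo luminescence) after 16 hr at 37 C with 1 uM doxycycline induction. The inducer was added 2 hr after compound transfer to Tet-on ROR gamma CHO cells.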

[7] = molecular target: Nuclear receptor ROR-gamma (Homo sapiens) (UniProt P51449); assay: qHTS assay to identify small molecule antagonists of the retinoid-related orphan receptor gamma (ROR-gamma) signaling pathway (AID 1159521;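 note: CHO cells with doxycycline inducible ROR-gamma driving an RORE luciferase reporter; top concentration of the series differs between compounds; nearly all actives have a fitted effect of over 50% in size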)
Method in brief: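 RORγ antagonism is scored from reduced reporter luminescence in Tet-on CHO cells. Induction used 1 uM final doxycycline hyclate for 16 h at 37 C, following a 2 h compound exposure.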

[8] = qHTS assay to identify small molecule agonists of the AP-1 signaling pathway (AID 1159526; calls by dose curve)
[9] = molecular target: Retinoic acid receptor RXR-alpha (Homo sapiens) (UniProt P19793); assay: qHTS assay to identify small molecule agonists of the RXR signaling pathway (AID 1159527; calls by dose curve; note: nearly all actives have a fitted effect of over 35% in size)
Sequence of Retinoic acid receptor RXR-alpha (Homo sapiens) (P19793 whole entry, looked up): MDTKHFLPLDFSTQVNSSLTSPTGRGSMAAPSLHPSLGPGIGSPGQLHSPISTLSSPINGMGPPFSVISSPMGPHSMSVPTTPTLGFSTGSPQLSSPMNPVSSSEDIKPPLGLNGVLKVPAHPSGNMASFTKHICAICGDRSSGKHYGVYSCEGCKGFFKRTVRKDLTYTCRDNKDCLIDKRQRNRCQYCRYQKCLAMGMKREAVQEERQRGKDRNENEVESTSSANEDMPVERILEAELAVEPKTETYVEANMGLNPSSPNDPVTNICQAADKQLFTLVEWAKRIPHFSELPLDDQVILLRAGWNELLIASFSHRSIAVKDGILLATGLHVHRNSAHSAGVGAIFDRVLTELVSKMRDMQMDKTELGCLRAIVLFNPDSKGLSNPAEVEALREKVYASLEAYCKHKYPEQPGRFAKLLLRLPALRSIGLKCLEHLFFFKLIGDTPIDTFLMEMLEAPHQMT
Method in brief: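 qHTS of the Tox21 10K library in GeneBLAzer RXR-alpha HEK 293T cells carrying a beta-lactamase reporter […]; 16 hr treatment, 9-cis retinoic acid as agonist control, FRET read-out.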

[10] = qHTS assay to identify small molecule agonists of the RXR signaling pathway - cell viability counter screen (AID 1159529)
Method in brief: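 Cell viability is measured by CellTiter-Glo luminescence, 30 min at room temperature, in wells already read for beta-lactamase. Engineered HEK 293T cells (RXR-alpha-UAS-bla) are dosed 16 hr at 37 C. Tetraoctyl ammonium bromide serves as positive control.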

[11] = qHTS assay to identify small molecule antagonists of the retinoid acid receptor (RAR) signaling pathway - cell viability counter screen (AID 1159551); note: nearly all actives have a fitted effect of over 35% in size
Method in brief: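 Cytotoxicity counter screen: ATP content quantified by CellTiter-Glo luminescence in C3RL4 cells treated 6 hr at 37 C with compound and retinol (1 uM final). Cells plated at 1,000/well and cultured overnight before dosing.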

[12] = qHTS assay to identify small molecule antagonists of the retinoic acid receptor (RAR) signaling pathway (AID 1159552; note: nearly all actives have a fitted effect of over 50% in size)
Method in brief: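 Quantitative HTS in C3RL4 RARE-luciferase reporter cells. Compounds were added with 1 uM (final) retinol; luminescence was read after 6 hr.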

[13] = qHTS assay to identify small molecule agonists of the retinoic acid receptor (RAR) signaling pathway (AID 1159553)
Method in brief: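 Luminescence was measured 30 min after luciferase reagent addition at room temperature. Before that, C3RL4 reporter cells (1,000 per well, plated overnight) were treated with compound for 6 hr at 37 C and 5% CO2.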

[14] = qHTS assay to identify small molecule antagonists of the estrogen related receptor (ERR) signaling pathway from Tox21 library - cell viability counter screen (AID 1224834); note: nearly all actives have a fitted effect of over 30% in size
Method in brief: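 CellTiter-Fluor fluorescence, read after 30 min at 37 C, measures viability of ERR cells. Cells plated at 2,000/well and incubated 6 h before pin-tool compound addition, then exposed 17.5 hours at 37 C.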

[15] = molecular target: Luciferin 4-monooxygenase (Photinus pyralis) (UniProt P08659); assay: qHTS assay to identify small molecule inhibitors of firefly luciferase (AID 1224835); note: series mostly up to about 120 µM; nearly all actives have a fitted effect of over 25% in size
Sequence of Luciferin 4-monooxygenase (Photinus pyralis) (P08659 whole entry, looked up): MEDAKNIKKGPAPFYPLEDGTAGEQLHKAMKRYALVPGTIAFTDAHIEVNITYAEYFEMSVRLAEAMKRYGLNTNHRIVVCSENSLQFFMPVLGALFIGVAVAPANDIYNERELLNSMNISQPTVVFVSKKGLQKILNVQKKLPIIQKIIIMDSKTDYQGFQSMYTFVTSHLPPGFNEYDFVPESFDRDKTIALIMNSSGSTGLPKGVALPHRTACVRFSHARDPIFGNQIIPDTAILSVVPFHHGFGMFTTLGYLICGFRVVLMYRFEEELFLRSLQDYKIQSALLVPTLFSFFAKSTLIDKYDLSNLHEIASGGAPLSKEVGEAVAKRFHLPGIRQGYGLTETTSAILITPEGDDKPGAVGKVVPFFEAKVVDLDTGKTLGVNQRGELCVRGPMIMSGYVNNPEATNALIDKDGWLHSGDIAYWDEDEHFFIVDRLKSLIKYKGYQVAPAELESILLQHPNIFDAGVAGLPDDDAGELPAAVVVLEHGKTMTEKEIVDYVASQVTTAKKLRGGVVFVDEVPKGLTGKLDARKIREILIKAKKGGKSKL
Method in brief: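 Inhibition of purified Photinus luciferase is measured by luminescence. Substrate levels (D-luciferin, ATP) sit at their KM values. Each compound is tested in a concentration series.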

[16] = qHTS assay to identify small molecule agonists of the constitutive androstane receptor (CAR) signaling pathway - cell viability counter screen (AID 1224836); note: series mostly up to about 92 µM; nearly all actives have a fitted effect of over 45% in size
Method in brief: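 Counter screen multiplexed with the CAR reporter readout: HepG2 cells co-transfected with hCAR and the CYP2B6-2.2kb construct receive a 15-concentration compound series and 0.75 uM PK11195 (final), then CellTiter-Fluor fluorescence is read after 23 h.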

[17] = qHTS assay to identify small molecule antagonists of the constitutive androstane receptor (CAR) signaling pathway - cell viability counter screen (AID 1224837); note: series mostly up to about 92 µM; nearly all actives have a fitted effect of over 45% in size
Method in brief: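 Cytotoxicity counter-screen: CellTiter-Fluor fluorescence after 23 h compound exposure (15-point qHTS) in double-stable HepG2-CYP2B6-hCAR cells, with 50 nM CITCO added.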

[18] = molecular target: Nuclear receptor subfamily 1 group I member 3 (Homo sapiens) (UniProt Q14994); assay: qHTS assay to identify small molecule antagonists of the constitutive androstane receptor (CAR) signaling pathway (AID 1224838);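 note: HepG2 cells stably expressing hCAR with CYP2B6 luciferase reporter stimulated by CITCO; nearly all actives have a fitted effect of over 40% in size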
Sequence of Nuclear receptor subfamily 1 group I member 3 (Homo sapiens) (Q14994 whole entry, looked up): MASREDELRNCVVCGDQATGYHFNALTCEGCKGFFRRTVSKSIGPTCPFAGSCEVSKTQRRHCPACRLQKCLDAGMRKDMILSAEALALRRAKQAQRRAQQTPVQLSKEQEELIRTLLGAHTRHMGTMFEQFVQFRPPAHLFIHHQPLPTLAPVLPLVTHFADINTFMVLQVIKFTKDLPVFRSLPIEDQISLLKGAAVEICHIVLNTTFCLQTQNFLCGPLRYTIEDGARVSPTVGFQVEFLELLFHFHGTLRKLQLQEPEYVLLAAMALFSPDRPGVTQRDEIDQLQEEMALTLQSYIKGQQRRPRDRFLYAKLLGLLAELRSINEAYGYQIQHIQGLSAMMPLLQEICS
Method in brief: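 Antagonism measured as luciferase signal (ONE-Glo, 30 min, room temperature) in CAR-stimulated cells: HepG2-CYP2B6-hCAR double-stable line exposed 24 hr at 37 C to compound in a 15-point series plus 50 nM CITCO.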

[19] = qHTS assay to identify small molecule antagonists of the vitamin D receptor (VDR) signaling pathway - cell viability counter screen (AID 743225); note: nearly all actives have a fitted effect of over 50% in size
Method in brief: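 Cells (VDR-UAS-bla HEK 293T) are plated, rested 4 h at 37C, dosed with compound and 3 nM final 1-alpha,25-dihydroxy vitamin D3, and incubated 16 h. Viability is taken from CellTiter-Glo luminescence in the reporter wells.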

[20] = qHTS assay to identify small molecule agonists of the AP-1 signaling pathway - cell viability counter screen (AID 1159525; calls by dose curve; note: nearly all actives have a fitted effect of over 55% in size)
Method in brief: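 Intracellular ATP by Cell Titer Glo luminescence (30 min, RT) in the same ME-180 AP-1-bla wells after the 5 h compound exposure at 37 °C. Normalised to tetra n-octyl ammonium bromide and DMSO controls.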

Measured: Potency

CCC(=O)CC
not listed: [19] | [20]
inactive: all other assays above

C=C(C)[C@@H]1CC=C(C)C(=O)C1
not listed: [12] | [13] | [17] | [18]
inactive: all other assays above

O=C(O)CCCCCC(=O)O
not listed: [20]
inactive: all other assays above

CC1=C(O)C(=O)C(C)O1 (stereo not drawn)
not listed: [17] | [20]
inactive: all other assays above

CC1=C(C(=O)O)N2C(=O)[C@@H](NC(=O)[C@H](N)c3ccccc3)[C@H]2SC1
not listed: [9]
inactive: all other assays above

O=[N+]([O-])c1c(Cl)cc(Cl)cc1Cl
not listed: [20]
inactive: all other assays above

CC(=O)CCc1ccc(OC(C)=O)cc1
not listed: [16]
inactive: all other assays above
